# PubChem BioAssay AID686979 (National Center for Advancing Translational Sciences (NCATS), 2013)
# In all, about 420,000 compounds went through this assay and about 50,000 (12%) were called active. Roughly 26% stayed inconclusive and do not appear here. The call rests on the fitted dose curve; in most records, active means well fitted inhibition curve with a large enough effect; inconclusive means small, poorly fitted or top-dose-only effect; inactive means flat fitted curve, though single readings scatter. Shown is part of a subset that was picked to be rich in actives. Where a call stands in place of a potency, no number is given.
# Experiment: qHTS for Inhibitors of human tyrosyl-DNA phosphodiesterase 1 (TDP1): qHTS in cells in presence of CPT; further: nearly all actives have a fitted effect of over 55% in size
# Settings: chicken DT40 Tdp1-/-;hTDP1 cells + 20 nM CPT, ATP luminescence, 48 h; series mostly up to 46.2 µM
# Summary of the method: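 Chicken DT40 Tdp1-/- cells complemented with human TDP1, 400 cells/well, exposed to compounds plus 20 nM camptothecin for at least 48 h at 37 C; viability read as ATP content by CellTiter-Glo luminescence.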
# Potency means the concentration at half of the fitted maximal effect.
Structure (SMILES),Potency,"activity change, negative = growth inhibition"
CC(=O)N1CCCc2cc(S(=O)(=O)N3CCC(C(=O)NC4CCCCC4)CC3)ccc21,inactive,
CCCCCn1c(=O)[nH]c2cc(C(=O)NCCCN3CCCCC3C)ccc2c1=O (configuration not stated),inactive,
O=C1O/C(=C\c2ccc(O)cc2)C(O)=C1c1ccc(O)cc1,inactive,
CS(=O)(=O)c1ccccc1C(=O)Nc1ccc2sccc2c1,inactive,
CCOC(=O)c1nnn(-c2nonc2-n2cccc2)c1CN1CCOCC1,inactive,
CCn1ccnc1CN(C)C(=O)c1ccc2nc(Cc3ccc(OC)cc3)oc2c1,inactive,
COCCCNC(=S)N(CCN(C)C)Cc1cc2cc3c(cc2[nH]c1=O)OCCO3,inactive,
CC1CCCCC1NC(=O)COC(=O)Cc1ccc(Br)cc1 (configuration not stated),inactive,
CCCCNC(=S)N/N=C1\CCCCc2ccccc21,23.1 µM (active),
Cc1ccccc1NC(=O)c1ccccc1NS(=O)(=O)c1cccc2cccnc12,inactive,
CC(=O)Nc1ccc(NC(=O)COC(=O)c2ccccc2C(=O)c2ccccc2)cc1,inactive,
COc1ccc(S(=O)(=O)c2c[nH]c(=S)[nH]c2=O)cc1Cl,inactive,
CCN(CCCNC(=O)CSc1cc(=O)n(C)c2cc(Cl)ccc12)Cc1ccccc1,inactive,
COc1ccc(C(=O)COC(=O)CCCC(=O)Nc2cc(C(F)(F)F)ccc2Cl)cc1,inactive,
CC(C)(C)c1ccc(C(=O)NCC(c2ccc(Cl)cc2)N2CCOCC2)cc1 (configuration not stated),23.1 µM (active),
CCCCSc1[nH]c(=O)c(C(=O)OCC)cc1C#N,inactive,
Cc1cc(C(=O)O)ccc1[N+](=O)[O-],inactive,
Cc1cc(C)c(C=NNc2nc3c([nH]2)c(=O)n(C)c(=O)n3C)c(C)c1,inactive,
COCC1CCCN(Cc2ccc3c(c2)CN(C(=O)c2ccnn2C)CCO3)C1 (configuration not stated),,-3.58% [at 9.04 µM] (inactive)
CC(C)(C)C(=O)Nc1ccc(C(=O)N/N=C/c2ccccc2OC(=O)c2ccc(Cl)cc2Cl)cc1,14.6 µM (active),
Cc1ccc(S(=O)(=O)N2CCOCC2)cc1NC(=O)c1ccncc1,inactive,

Structure (SMILES),Potency,"activity change, negative = growth inhibition"
COCCN1C(=O)C(=O)/C(=C(/O)c2ccc(S(=O)(=O)N3CCOCC3)cc2)C1c1ccc(O)c(OC)c1 (configuration not stated),inactive,
COc1ccc2c(c1)OC(O)(C(F)(F)C(F)F)CC2=O (configuration not stated),11.6 µM (active),
O=C(CSc1ccsc1[N+](=O)[O-])N1CCCCC1,inactive,
O=C(N1CCCC1)C12CC3CC(C1)CC(C(=O)N1CCCC1)(C3)C2,inactive,
COc1ccccc1-c1ccnc(-n2ncc(C(=O)NCCc3ccncc3)c2C)n1,,39.7% [at 9.04 µM] (inactive)
CC(=O)N1CCN(C(=O)C2(NC(=O)Nc3ccc(C)cc3)CCCCC2)CC1,inactive,
CC12CCC(C(=O)N3CCN(c4ncccn4)CC3)(c3nc4ccccc4nc31)C2(C)C (configuration not stated),inactive,
COc1ccc(N)cc1NC(=O)CN1CCOCC1,inactive,
CSc1nnc(NC(=O)c2nc(S(=O)(=O)Cc3ccc(C)cc3)ncc2Cl)s1,6.51 µM (active),
O=C(Nc1ccc(N2CCN(C(=O)C3CC3)CC2)cc1)c1cccs1,inactive,
COCCN(CCOC)S(=O)(=O)c1ccc(C(=O)Nc2nc3c(s2)CCc2ccccc2-3)cc1,9.2 µM (active),
Cc1ccn(CC(=O)NC2CCCN(Cc3ccccc3F)C2)n1 (configuration not stated),inactive,
CCc1nc(-c2cc(S(=O)(=O)N3CCN(c4ccc(OC)cc4)CC3)ccc2OC)no1,inactive,
CCN(c1ncnc2c1cnn2-c1ccc(C)cc1)C1CCCCC1,inactive,
C=C(C)COc1ccc(-c2nc(N)ncc2-c2ccccc2OC)c(O)c1,inactive,
O=C(CC1C(=O)N(c2ccccc2)C(=O)N1CCc1cccs1)Nc1ccc(F)cc1 (configuration not stated),inactive,
Cn1c(SCC(=O)N2CCCc3ccccc32)nc2ccccc2c1=O,7.31 µM (active),
O[C@@H]1C[C@H](c2ccccc2)N(Cc2cccs2)C[C@H]1n1cc(C2CC2)nn1,inactive,
O=[N+]([O-])c1ccc(C=Nc2ccc(Cl)cc2Cl)s1,6.51 µM (active),
CCCCN1C(=O)C(CC(=O)NCc2cccs2)CC(C(=O)N2CCCCCC2)=C1C (configuration not stated),inactive,
Cc1ccc(-c2cccc([C@H]3[C@@H]4C=CC[C@@H](C)[C@@H]4C(=O)N3Cc3ccccc3)c2)cc1,14.6 µM (active),

Structure (SMILES),Potency,"activity change, negative = growth inhibition"
CCOC(=O)CSc1nnc(-c2cccc(Br)c2)o1,inactive,
O=Cc1c(Nc2ccccc2Cl)nc2ccccn2c1=O,inactive,
CCC1=NN(C(=O)Cc2ccc([N+](=O)[O-])cc2)C(O)(c2ccc(Br)cc2)C1 (configuration not stated),inactive,
Cc1ccc2nc(COc3cccc(NC(=O)c4ccccc4Cl)c3)cc(=O)n2c1,inactive,
CCCNC(=O)c1cc(C2CCCCN2C(=O)OC)on1 (configuration not stated),inactive,
CCOC(=O)c1cc(=O)c2ccc(OCc3ccccc3)cc2o1,inactive,
Cc1cc(C)cc(NC(=O)CSc2ccccc2)c1,inactive,
COc1ccc(CCNC(=O)CCCCn2c(=O)c3ccccc3n(Cc3ccccc3C)c2=O)cc1OC,20.6 µM (active),
COC(OC)c1ccnc(SCc2ccccc2Cl)n1,inactive,
Cn1c(N)c(C(=O)COC(=O)c2ccc3ccccc3c2)c(=O)n(C)c1=O,inactive,
N#C/C(=C\c1ccccc1)c1n[nH]c(Cn2cncn2)n1,inactive,
Cc1ccc(CNC(=O)COc2ccc3c(c2)CCC3)cc1,inactive,
Cc1cc(NC(=O)CSc2ncc(C(=O)Nc3ccc(Cl)cc3)c(=O)n2C)no1,inactive,
CCCCCCSc1ccc([C@@H]2[C@@H]3C(=O)N(CC)C(=O)[C@@H]3[C@]3(C(=O)OC)CCCCN23)cc1OC,20.6 µM (active),
Cc1ccn2c(=O)nc(SCC(=O)NCc3ccc(F)cc3)nc2c1,inactive,
Cc1ccc(-c2onc(C)c2C)cc1S(=O)(=O)Nc1ccccn1,inactive,
COc1ccc(CN2CCNC(=O)C2CC(=O)N(C)Cc2ccccn2)cc1OC (configuration not stated),inactive,
CCn1c(SCC(=O)NC2=NCCS2)nnc1C(C)NC(=O)c1ccccc1F (configuration not stated),inactive,
CC(=O)N1CC(C)c2scc(C)[n+]2-c2ccccc21 (configuration not stated),inactive,
O=C(CCN1C(=O)/C(=C/c2cccs2)SC1=S)NNC(=O)c1cccc(O)c1,inactive,
